Bioassay records (PubChem BioAssay)
PLK1 PBD block – blocks phosphopeptide binding to human PLK1 polo-box domain | AID 720504 | Potency, µM, inactives show max response, negative = inhibition, most hits filed as inhibitors | actives 2.8% (n = 360,000) | Plk1 PBD binding of FITC phosphopeptide, fluorescence polarization; note: series mostly up to about 57 µM; % is set by controls: 0 for no effect and ±100 for the full control effect; nearly all actives have a fitted effect of over 65% in size
JMJD2A Tudor – blocks the human JMJD2A Tudor domain | O75164 | AlphaScreen JMJD2A-Tudor / H3K4me3 peptide binding | Potency, µM (doses to about 114 µM), without a hit: at the top dose activity change, negative = inhibition, most hits filed as inhibitors | actives 4.4% (n = 390,000) | AID 504339; note: % is set by controls: 0 for no effect and ±100 for the full control effect; nearly all actives have a fitted effect of over 50% in size
HP1b chromo inh – inhibitors of HP1-beta chromodomain binding to methylated histone tails | P83916 | AlphaScreen HP1-beta / biotin-H3K9me3 peptide binding | Potency, µM (doses to about 114 µM), without a hit: top-dose activity change, negative = inhibition, most hits filed as inhibitors | actives 0.56% (n = 390,000); note: nearly all actives have a fitted effect of over 70% in size
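Compound inhibition of the preformed complex between 50 nM HP1-beta and 50 nM biotinylated H3K9me3 peptide was read by AlphaScreen. Buffer was PBS pH 7.4 with 0.01% Tween-20. Incubations ran 30 min at room temperature, with 10 ug/mL donor/acceptor beads.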
Sfp PPTase inh – blocks B. subtilis Sfp PPTase activity. Q9F4F7. Biochemical Sfp PPTase activity, qHTS. Potency, µM, without a hit: largest response in the series, negative = inhibition, most hits filed as inhibitors. actives 3.5% (n = 310,000). AID 1490;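 note: the enzyme is Sfp with the accession as filed and its product quenches rhodamine fluorescence; 0% = enzyme reaction without inhibitor and -100% = no enzyme wells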
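After 15 min at room temperature with compound, 15 nM Sfp received 5 uM rhodamine-CoA plus 12.5 uM BHQ-2-ybbR (50 mM Hepes pH 7.6, 10 mM MgCl2). Rate came from the fluorescence difference over 30 min, ex 525/em 598 nm.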
G9a inh – G9a (human) methyltransferase inhibition; Potency, µM (series often up to 102 µM), for inactives: at the top dose activity, negative = inhibition, actives largely listed as inhibitors; Q96KQ7; AID 504332; G9a H3K9 monomethylation, AlphaScreen, 2 h; actives 8.8% (n = 350,000); note: % is set by controls: 0 for no effect and ±100 for the full control effect; nearly all actives have a fitted effect of over 75% in size
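Readings reflect AlphaScreen signal from monomethyl-H3K9 antibody detection. HMT at 20 nM; substrate b-H3K9 500 nM; cofactor SAM 20 uM; 2 h RT reaction; compounds tested as titrations in qHTS with 15 min preincubation.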
BAZ2B block – inhibitors of human BAZ2B bromodomain; AlphaScreen BAZ2B-H3K14Ac peptide displacement; AID 504333; actives 4.4% (n = 360,000); Potency, µM (titrated, usually from 114 µM), for inactives: top-dose activity change, negative = inhibition, hits mostly inhibitors; note: % is set by controls: 0 for no effect and ±100 for the full control effect; nearly all actives have a fitted effect of over 60% in size
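AlphaScreen displacement of biotin-H3(5-23)K14Ac peptide (50 nM final) from BAZ2B (50 nM final) in PBS pH 7.4, 0.01% Tween-20; complex preformed 30 min RT, then compounds (top 110 uM) 30 min RT, beads 20 min dark.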
* hit, by the source's call; ? = inconclusive; nt = not tested or not shown; ! = not confirmed by another sample; [ ] = remark or other dose. Compounds with a hit are over-represented: about 12% of the library has one in this group of screens. Calls come from the whole dose curve; as a rule, active = well fitted curve in the direction sought with a large enough effect; inconclusive = small, poorly fitted or top-dose-only effect, or another doubt; inactive = no such curve, though single readings can be large; an effect the other way counts as inactive or inconclusive. Potency is the fitted concentration of half-maximal effect.

SMILES | PLK1 PBD block | JMJD2A Tudor | HP1b chromo inh | Sfp PPTase inh | G9a inh | BAZ2B block
CC(N)[C@H](O)c1ccc(O)c(O)c1 (stereo not given in full) | nt | 14µM* | nt | nt | 14µM* | nt
CCCC(C)C1(CC)C(=O)NC(=O)NC1=O (stereo not given) | nt | nt | nt | 11% | -43%[2.33 µM] | nt
CC(C)C1C(=O)O[C@@H]2CCN3CC=C(COC(=O)[C@](C)(O)[C@]1(C)O)[C@H]23 (stereo not given in full) | nt | nt | nt | 23% | nt | nt
COP(=S)(OC)SCN1C(=O)c2ccccc2C1=O | 21µM* | -14% | 15% | 35µM* | 16µM* | -6%
O=P1(c2ccccc2)CC=CC1 | 1% | nt | nt | nt | nt | nt
N#CC(=Cc1ccc(O)c(O)c1)C(N)=S | nt | nt | nt | nt | 5µM* | nt
COc1ccc(OC)c(CN2CCN(C(=O)COc3cccc(C)c3)CC2)c1 | -2% | 3.5µM* | ? | ? | 7.1µM* | ?
O=c1[nH]c(N2CCN(Cc3ccc4c(c3)OCO4)CC2)nc2c1CCC2 | -6% | -12% | 40% | 25% | 1%[12.7 µM] | 4%
C=CCc1ccc2c(c1)OCO2 | nt | nt | nt | 17% | -4%[2.33 µM] | nt
CN(C)C(=S)SSC(=S)N(C)C | 0.34µM* | -13% | 22% | 3.5µM*! | 1.3µM* | -33%
C=C1C(O)[C@@H]2O[C@]3(CC[C@H](/C=C/C(C)[C@@H]4CC(C)=CC5(O[C@H](C[C@@](C)(O)C(=O)O)CCC5O)O4)O3)CC[C@H]2O[C@@H]1C(O)CC(C)[C@H]1OC2(CCCCO2)CCC1C (stereo not given in full) | -17% | -7% | 22% | nt | nt | nt
CCC(=NCCCN1CCOCC1)c1c(O)n(Cc2ccccc2)c(=O)[nH]c1=O | -2% | -1% | 28% | 2% | 13µM* | 11%
COc1cc(OC)c(/C=C2\C(=O)Nc3ccccc32)c(OC)c1 | -14% | 56µM* | ? | nt | ? | 45µM*
COCCNC(=O)c1c(NC(=O)c2ccco2)n(Cc2ccccc2)c2nc3ccccc3nc12 | -6% | -5% | 70% | 22µM* | ? | 7%
C[C@@H](N)[C@@H](O)c1ccc(O)c(O)c1 | nt | nt | nt | 56µM* | 2µM* | nt
CC1=C(O)C(=O)[C@H]2O[C@@H]2C1=O | nt | nt | nt | 4µM* | nt | nt
Cc1ccc2c(c1Cl)NC(C(=O)O)C1CC(Sc3ccccc3[N+](=O)[O-])C(Cl)C21 (stereo not given) | 27µM* | 56µM* | ? | ? | nt | 14µM*
OCCN1CCN(CCCN2c3ccccc3Sc3ccc(C(F)(F)F)cc32)CC1 | -27% | 79µM* | 10% | -6% | 11µM*! | ?
O=C1NC(=O)C(CCc2ccncc2)(CCc2ccncc2)C(=O)N1CCc1ccccc1 | -11% | -11% | 5% | -8% | nt | -5%
O=[N+]([O-])c1cc2c(cc1CNCCc1ccc3c(c1)OCO3)OCO2 | -3% | 1.1µM* | 40µM* | 50µM* | ? | 25µM*
Cn1c(NN=O)nc2ccccc21 | -5% | ? | -2% | 40µM* | 8.9µM* | ?
COc1cc(CC2(CCc3ccncc3)C(=O)NC(=O)NC2=O)cc(OC)c1OC | -16% | -15% | -18% | 8% | 6% | -12%
COc1cc(C2c3cc4c(cc3CC3COC(=O)C32)OCO4)cc(OC)c1O (stereo not given) | -12% | 89µM* | 11% | nt | nt | nt
O=[N+]([O-])/C=C1\NCCN1Cc1ccc(Cl)nc1 | ? | -12% | -25% | -10% | 50µM*! | 5%
CN(C)CCOc1ccc(/C(=C(/CCCl)c2ccccc2)c2ccccc2)cc1 | 4% | 25µM* | -18% | -28% | ? | nt
O=C(c1cn(Cc2ccccc2)c2ccccc12)C1CC1 | 27µM* | 23% | 30% | -8% | 38%[59 µM] | 14%
